Data on 50 molecules can be found in PubChem BioAssay AID595 (National Center for Advancing Translational Sciences (NCATS), 2007).

Each structure is given as a SMILES string. About 310 (0.44%) of roughly 71,000 compounds were called active. Not shown: some 5% with an inconclusive outcome. This excerpt belongs to a sample that is enriched for actives. Values without a mark were called inactive. Calls come from the whole dose curve; as a rule, active = well fitted curve in either direction with a large enough effect; inconclusive = small, poorly fitted or top-dose-only effect, or another doubt; inactive = flat fitted curve, though single readings scatter.
% is set by controls: 0 for no effect and ±100 for the full control effect; potency is the fitted concentration of half-maximal effect.

This experiment relates to Hsp90 C-terminal peptide / TPR2A (Hop) interaction, human. As to the kind of experiment: qHTS Assay for Disrupters of an Hsp90 Co-Chaperone Interaction. The following applies: AlphaScreen TPR2A-His6 binding biotin-Hsp90 C-terminal peptide; series mostly up to 57 µM; activity change, negative = inhibition: at the top concentration. An excerpt: NIH Chemical Genomics Center [NCGC]
NIH Molecular Libraries Screening Centers Network [MLSCN]
Hsp90 (heat shock protein 90) is the essential molecular chaperone and it accounts for 1-2% of all cytosolic proteins and is critical for the activity of diverse cellular proteins that are involved in a variety of cellular processes, including development, cell cycle, and steroid hormone signaling. Its client proteins include signaling kinases such as IGF1R, Akt, v-Src, Raf-1; regulators of cell survival such as Bcr-Abl; and transcription factors such as mutated p53, estrogen and progesterone receptors. Hsp90 has emerged as an important target for cancer treatment due to its essential role in maintaining transformation and regulating the function of oncogenic signaling proteins.
The in vivo function of Hsp90 is regulated by the binding and hydrolysis of ATP at its N-terminal. Geldanamycin binds to ATP site and inhibit Hsp90 function. Geldanamycin and its analogues are under clinical trials in cancer patients.
This domain contains the binding site for tetratricopeptide repeat (TPR) domains on HOP (Hsp Organizing Protein). TPR is a structural motif used by a significant number of cochaperones by which the in vivo function of Hsp90 is regulated. TPR2A on HOP binds specifically to MEEVD motif of the C-terminal of Hsp90.
A homogeneous AlphaScreen is developed to assess the interaction between TPR2A and MEEVD motif of the C-terminal of Hsp90 by using the isolated TPR2A domain and a synthesized 20mer Hsp90 C terminal peptide. AlphaScreen is two bead-based proximity-dependent chemical energy transfer luminescent assay platform. TPR2A-His-6 and biotinylated Hsp90 C terminal peptide will bring streptavidin donor beads and nickel chelate acceptor beads to a proximity range (less than 200 nm), and subsequently lead a chemical luminescent reaction upon exciting donor beads with 680 nm laser. Inhibition of TPR2A and MEEVD motif interaction by small molecules could attenuate or abolish this chemical luminescent reaction.
Counter screening: Biotinylated-His-6 (PerkinElmer) can be utilized as a counter screen, as it serves as a linker to bring streptavidin beads and nickel chelate beads together. The counter screen can exclude alpha screen platform false positives due to small molecules being metal chelators, biotin analogues and imidazole analogues, or due to interfering with oxygen release from donor beads. Such an assay should be utilized to qualify any activity observed in this screen.
NCGC Assay Protocol Summary:
The assay was performed on 1536-well white plate (untreated solid bottom). Liquids were dispensed by 1536-well plate washer (Kalypsys, San Diego, CA). Plates were read on EnVision (PerkinElmer, Boston, MA).TPR2A-His6 was produced using a bacteria expression system and purified using a well developed method (Ghosh et al., 2000). Hsp90 C terminal 20-mer peptide with or without an N-terminal biotin group are synthesized using automated solid phase synthesis by the Yale Keck facility. The composition of assay buffer was (in mM) 25 HEPES, 100 KCl, 2 MgCl2 and 2 DTT; 0.1% BSA and 0.01% Tween-20. TPR2A-His6 binding to biotin-Hsp90 will bring streptavidin donor beads and nickel chelate acceptor beads (PerkinElmer) together and can be measured by Alpha reading by EnVision (PerkinElmer). Free Hsp90 blocks biotin-Hsp90 binding to TPR2 and serves as a positive control in the current asssay.
The assay was performed at room temperature. All compounds were screened as titrations from […] to 46 uM final concentration. The assay was performed in 1536-well format plates (untreated white solid bottom, Corning Inc.) as follows:
Sequence,Parameter,Value,Description
1,Reagent,3 uL TPR2A-His6,Final concentration was 5nM
2,Compound,23 nL,Final titration was from 0.7 nM to 46 uM
3,Time,15 minutes,Room temperature
4,Reagent,1 uL biotin-Hsp90,With and without free Hsp90. Final concentration was 10 nM for biotin-Hsp90 and 10uM for free Hsp90.
5,Time,1 hour,Room temperature
[…]
Regarding `CCOC(=O)c1nc(N)sc1C(=O)OCC`, the “activity change, negative = inhibition” value was 0.817%.

Take `COC(=O)C1(C)C=CCN1C(=O)c1ccccc1` (stereo not given): the “activity change, negative = inhibition” value was -3.13%. For the molecule `O=S(=O)(c1ccccc1)N1CCC2(CC1)CN(Cc1nccs1)C2`, the “activity change, negative = inhibition” value was -4.1%. Turning to `Cc1cc(C)c2nc(N3CCCC3)c(C#N)cc2c1`, the “activity change, negative = inhibition” value is 3.01%. The same measure, in the same setting: next, `Cn1c(=O)c(-c2ccccc2)nc2cnc(N3CCNCC3)nc21`: -1.54%. The same measure, in the same setting: to `CN1CCN(c2ncc3nc(-c4ccc(Cl)cc4)c(=O)n(-c4ccccc4)c3n2)CC1` belongs -0.003%; to `Cn1cc(-c2nc3cncnc3n(-c3ccccc3)c2=O)c2ccccc21`, “inactive”; to `C[C@@H]1O[C@@H](O[C@@H]2[C@@H](O)[C@H](OCCc3ccc(O)c(O)c3)O[C@H](CO[C@@H]3O[C@H](CO)[C@@H](O)[C@H](O)[C@H]3O)[C@H]2OC(=O)/C=C/c2ccc(O)c(O)c2)[C@H](O)[C@H](O)[C@H]1O`, -0.838%. Same read-out and setting: to `O=C(Nc1cccc(F)c1)N1CC2(CCN(C(=O)c3csnn3)CC2)C1` belongs 1.12%.

For `COc1cc(C2C(C#N)=C(N)Oc3n[nH]c(-c4ccccn4)c32)cc(OC)c1OC` (stereo not given), the Potency is 25.1 µM (active). Regarding `CCOC(=O)CSc1nnc(CNc2ccc(F)cc2)o1`, the “activity change, negative = inhibition” value is -0.588%. Take `C[C@]1(O)CC[C@H]2[C@H]3CC=C4N5CCN=C5CC[C@@]4(C)[C@H]3CC[C@@]21C`: the “activity change, negative = inhibition” value is -4.96% [at 11 µM]. Take `COc1ccc(C(=O)N2CCC[C@@]3(CCN(C(=O)NC(C)C)C3)C2)cc1`: the “activity change, negative = inhibition” value is -3.02%. The same measure, in the same setting: next, `Brc1cc(Br)c(Oc2cc(Br)c(Br)cc2Br)cc1Br`: 12.2%. In the case of `C=CC(=C)CCC=C(C)C`, the “activity change, negative = inhibition” value is -2.65%. Same read-out and setting: to `CN1CCN(c2cc(=O)n(-c3ccc(Cl)cc3)c(=O)[nH]2)CC1` belongs 0.293%. In the case of `CO[C@@H]1/C=C\O[C@]2(C)Oc3c(C)c(O)c4c(O)c(c(CN(C)C)c(O)c4c3C2=O)NC(=O)/C(C)=C\C=C[C@@H](C)[C@@H](O)[C@H](C)[C@@H](O)[C@H](C)[C@H](OC(C)=O)[C@@H]1C`, the activity change, negative = inhibition was -3.79% [at 11 µM]. Still for that read-out and setting: to `CN1CCN(S(=O)(=O)c2ccc3[nH]cc(C(=O)O)c(=O)c3c2)CC1` belongs -0.632%; to `Cc1ccc(S(=O)(=O)C(C#N)c2nc3ccccc3nc2N2CCCC2)cc1C` (stereo not given), -13.2%.

Turning to `Cc1ccc(CNC(=O)C2CC(=O)N(C3CCCCCCC3)C2)cc1` (stereo not given), the “activity change, negative = inhibition” value is 0.056%. `O=C(CC(NS(=O)(=O)c1ccc(Cl)cc1)c1ccco1)NC1CCCC1` (stereo not given): the “activity change, negative = inhibition” value is -9.73%. Consider `Cc1ccccc1N1CCN(S(=O)(=O)C[C@@]23CC[C@H](C[C@H]2NC(=O)[C@@H](N)CCS(C)(=O)=O)C3(C)C)CC1`, for which the “activity change, negative = inhibition” value is -8.53%. Still for that read-out and setting: next, `COc1ccc(NC(=O)N2CC3(CCN(C(=O)c4cccn4C)CC3)C2)cc1`: -8.94%; `COCCNc1ccnc(-c2cccc(NS(C)(=O)=O)c2)n1`: -3.91%; `O=c1c(CCc2ccccc2)nc2cncnc2n1C1CC1`: -2.81%. Same read-out and setting: to `C[C@@H]1C[C@H]2[C@@H]3C[C@H](F)C4=CC(=O)C=C[C@@]4(C)[C@]3(F)[C@H](O)C[C@]2(C)[C@@]1(O)C(=O)CO` belongs -3.15% [at 26 µM]; to `Clc1ccc(Cc2nnc(-c3cccs3)o2)cc1`, 12.2%. As to `CC[C@H](c1ccccc1)c1cc(C(C)(C)C)cc(C(C)(C)C)c1O`, the activity change, negative = inhibition was 5.54% [at 11 µM]. Still for that read-out and setting: next, `O/N=C1\CC2(Cc3nonc31)OCCO2`: -2.81%. Still for that read-out and setting: to `Cc1cccc(CNc2cc(-c3ccccc3Cl)ncn2)c1` belongs 6.04%; to `Cc1c(O)c(Br)c(C)c(O)c1Br` (tested in a mixture with another compound), -3.86% [at 11 µM]; to `COc1ccccc1CNc1ncncc1-c1cccc(NS(C)(=O)=O)c1`, 5.26%.

As to `CCOC(=O)c1c(NC(=O)CSc2nnc(CN3CCOCC3)n2C)sc2c1CCCC2`, the “activity change, negative = inhibition” value was -2.12%. On the same count and under the same terms, to `Cc1nc2cnc(Oc3cccc(Cl)c3)nc2n(C2CC2)c1=O` belongs -1.71%. On to `O=C(COc1ncnc2ccccc12)NC(=O)NCc1ccccc1`, for which the “activity change, negative = inhibition” value is 2.77%. Same read-out and setting: next, `COc1ccc(C(=O)N2CCC3(CC2)CCN(c2ccccn2)CC3)cc1`: 2.71%; `Oc1ccccc1CNCc1ccccc1O`: -2.03% [at 11 µM].

With `NS(=O)(=O)c1ccc(NS(=O)(=O)/C=C/c2ccccc2)cc1`, the “activity change, negative = inhibition” value was 0.079%. Turning to `Cc1cccc2cc(C#N)c(N3CCCC3)nc12`, the Potency was 31.6 µM [activator] (active).

Turning to `ON=C1/C(=N\O)CC2(C/C1=N/O)OCCO2`, the Potency is 12.6 µM (active).

On to `COC(=O)c1c(NC(=O)CSc2nc3c(c(=O)n(C)c(=O)n3C)n2C(C)C)sc(C)c1C`, for which the “activity change, negative = inhibition” value is -2.6%. The same measure, in the same setting: to `O=C(O)c1cccc(S(=O)(=O)NCCO)c1` belongs -3.23% [at 11 µM]. Same read-out and setting: to `Nc1ccccc1N` belongs 0.745%.

With `O=C(O)[C@@H]1[C@@H](C(=O)O)[C@]23C[C@@]2(C(=O)O)[C@]2(C(=O)O)CCC3=C3CCCC312`, the activity change, negative = inhibition was 0.013% [at 11 µM]. Same read-out and setting: next, `CC1(CCC(=O)OC2CCCCC2)OCCO1`: -2.62% [at 11 µM]; `CC/C=C/C/C=C/C/C=C/CCCCCCCC(=O)OCC`: 1.86%; `COc1cc([C@H]2c3cc4c(cc3[C@@H](O[C@@H]3O[C@H]5CO[C@@H](C)O[C@]5(O)C[C@H]3O)[C@@H]3COC(=O)[C@H]23)OCO4)cc(OC)c1O`: -4.89%. The same measure, in the same setting: to `O=C(Nc1cccc(F)c1)N1CCC2(CC1)CCN(S(=O)(=O)c1ccccc1)CC2` belongs 1.21%. Consider `COCCNc1cc(-c2c(C)noc2C)ncn1`, for which the “activity change, negative = inhibition” value is -2.68%.

In the case of `CN1CCN(S(=O)(=O)c2ccc(NC(=O)C3CCCO3)cc2)CC1` (stereo not given), the “activity change, negative = inhibition” value was -2.48%.
